Assay [1] concerns T1, JNK3.
T1 construct: gene MAPK10
The conditions noted are these: concentration: 1 μM, replicates: in singlicate; n = 1.

In assay [2] the test system is KIT-autoinhibited. To be noted: concentration: 1 μM, replicates: in singlicate; n = 1.
Assay [3] relates to KIT. To be noted: concentration: 1 μM, replicates: in singlicate; n = 1.
In assay [4] the test system is LATS1. The conditions noted are these: concentration: 1 μM, replicates: in singlicate; n = 1.
The subject of assay [5] is LATS2. The conditions noted are these: concentration: 1 μM, replicates: in singlicate; n = 1.
Assay [6] deals with LCK. To be noted: concentration: 1 μM, replicates: in singlicate; n = 1.
Assay [7] relates to LIMK1. To be noted: concentration: 1 μM, replicates: in singlicate; n = 1.
Assay [8] deals with LIMK2. The conditions noted are these: concentration: 1 μM, replicates: in singlicate; n = 1.
For assay [9], the system named is T2, LKB1.
T2 construct: gene STK11
To be noted: concentration: 1 μM, replicates: in singlicate; n = 1.

Assay [10] concerns T3, LOK.
T3 construct: gene STK10
To be noted: concentration: 1 μM, replicates: in singlicate; n = 1.

The subject of assay [11] is LRRK2. The conditions noted are these: concentration: 1 μM, replicates: in singlicate; n = 1.
The test system of assay [12] is LTK. The conditions noted are these: n = 1.
In assay [13] the test system is LYN. The conditions noted are these: concentration: 1 μM, replicates: in singlicate; n = 1.
The subject of assay [14] is T4, LZK.
T4 construct: gene MAP3K13
To be noted: concentration: 1 μM, replicates: in singlicate; n = 1.

The subject of assay [15] is MAK. The conditions noted are these: concentration: 1 μM, replicates: in singlicate; n = 1.
Assay [16] relates to MAP3K15. The conditions noted are these: concentration: 1 μM, replicates: in singlicate; n = 1.
For assay [17], the system named is MAP3K1. The conditions noted are these: concentration: 1 μM, replicates: in singlicate; n = 1.
Assay [18] has as its system MAP3K2. The conditions noted are these: concentration: 1 μM, replicates: in singlicate; n = 1.
The test system of assay [19] is MAP3K3. To be noted: concentration: 1 μM, replicates: in singlicate; n = 1.
Assay [20] has as its system MAP3K4. The conditions noted are these: concentration: 1 μM, replicates: in singlicate; n = 1.
Setting [21] is: concentration: 1 μM, replicates: in singlicate.

We go through eleven compounds from article PMC5540273 (PLoS ONE, 2017).

Like-named read-outs stand apart in the source and are kept apart here.
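Further: KINOMEscan kinase panel screen.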

`Cc1ccc(NC(=O)c2ccc(Cl)cc2)cc1-c1ccc(C(=O)Nc2ccncc2)cc1` [GSK1398467]: the “%Inh” value amounted to 0% in assay [1]; 0% in [2]; 99.4% in assay [3]; 0% in [4]; 0% in assay [5]; 68% in assay [6]. Besides, the “%Inh” value is 0% in [7]; 3% in [8]; 0% in assay [9]; 0% in assay [10]; 100% in assay [11]; 19% in [12] (setting [21]). Further, the “%Inh” value was determined as 30% in assay [13]; 3% in [14]; 0% in assay [15]; 0% in assay [16]; 12% in assay [17]; 0% in assay [18]. In addition, the “%Inh” value in assay [19] and in assay [20] was 0% throughout.

Consider `Nc1cccc(-c2ccc3c(N)n[nH]c3c2)n1` [GSK2192730], for which the “%Inh” value in assay [1] was 0%; in [2], 0%; in assay [3] it was 14%; in assay [4], 0%; in assay [5], 17%; in assay [6] it was 0%. The “%Inh” value in [7] was determined as 0%; in assay [8], 2%; in [9] it was 7%; in [10], 0%; in assay [11], 0%; in assay [12] (setting [21]) it was 0%. The “%Inh” value in [13] was 0%; in assay [14], 0%; in assay [15], 26%; in assay [16] it was 0%; in assay [17], 23%; in [18], 0%. The “%Inh” value turned out to be 0% in assay [19] and 25% in [20].

Turning to `COc1ccc(CSc2nnc(-c3ccc4ncsc4c3)o2)cc1C(F)(F)F`, the “%Inh” value in assay [1] turned out to be 0%; in assay [2] it was 0%; in [3], 18%; in assay [4] it was 12%; in assay [5], 0%; in assay [6], 0%. The “%Inh” value came out at 0% in assay [7]; 0% in [8]; 2% in assay [9]; 0% in assay [10]; 0% in [11]; 0% in assay [12] (setting [21]). In addition, the “%Inh” value in [13], in assay [14], in [15], in [16], in assay [17] and in assay [18] was 0% throughout. Also, the results for the “%Inh” value in assay [19] and in assay [20] were 0% and 7%, respectively.

Turning to `Cc1ccc(-c2nc(Nc3ccncc3)c3ccccc3n2)s1` [GSK189015], the “%Inh” value in assay [1] is on record as 14%; in [2], 0%; in assay [3], 22%; in assay [4], 0%; in [5], 0%; in assay [6], 7%. Also, the “%Inh” value in assay [7] was 31%; in assay [8] it was 7%; in assay [9], 0%; in [10], 1%; in [11], 54%; in assay [12] (setting [21]), 1%. Besides, the “%Inh” value was 0% in assay [13]; 0% in assay [14]; 36% in assay [15]; 12% in assay [16]; 40% in [17]; 0% in assay [18]. Moreover, the figures for the “%Inh” value in assay [19] and in assay [20] were 0% and 26%, respectively.

Turning to `CCCCc1nn2ncccc2c1-c1ccnc(NC2CC2)n1` [GW684374], the “%Inh” value in [1] came out at 82%; in assay [2], 0%; in [3], 67%; in assay [4], 0%; in assay [5] it was 0%; in assay [6], 17%. Also, the “%Inh” value in assay [7] was found to be 33%; in assay [8], 34%; in assay [9] it was 0%; in [10] it was 0%; in assay [11], 0%; in assay [12] (setting [21]), 0%. Besides, the “%Inh” value in [13] was 0%; in [14], 0%; in [15], 19%; in assay [16] it was 0%; in [17], 3%; in assay [18] it was 0%. Moreover, the “%Inh” value is given as 0% in assay [19] and 6% in assay [20].

Take `COc1ccc(Nc2nccc(N3CCC(NC(=O)c4cc5ccccc5s4)C3)n2)cc1` (stereo not shown) [GSK1379738]: the “%Inh” value in assay [1] was found to be 10%; in assay [2], 0%; in assay [3] it was 7%; in [4], 0%; in [5], 1%; in assay [6], 16%. Also, the “%Inh” value in assay [7] is recorded as 8%; in assay [8] it was 17%; in assay [9], 0%; in [10], 0%; in assay [11], 0%; in [12] (setting [21]), 0%. For the same compound, the “%Inh” value amounted to 0% in assay [13]; 23% in [14]; 86% in assay [15]; 0% in [16]; 5% in assay [17]; 0% in assay [18]. Besides, the “%Inh” value in assay [19] is listed as 0%; in assay [20], 29%.

For `CC(=O)c1c(C)c2cnc(Nc3ccc(N4CCNCC4)cn3)nc2n(C2CCCC2)c1=O`, the “%Inh” value came to 0% in [1]; 0% in assay [2]; 0% in assay [3]; 15% in [4]; 26% in [5]; 0% in assay [6]. In addition, the “%Inh” value stood at 0% in [7]; 99.5% in assay [8]; 0% in assay [9]; 0% in [10]; 0% in [11]; 0% in [12] (setting [21]). For the same compound, the “%Inh” value in [13] turned out to be 0%; in [14], 89%; in assay [15] it was 0%; in [16], 0%; in [17], 0%; in assay [18] it was 0%. The “%Inh” value in assay [19] turned out to be 0%; in assay [20], 14%.

As for `CNc1cc(-c2ccc3c(N)n[nH]c3c2)nc(N)n1` [GSK2224810], the “%Inh” value in [1] came to 0%; in [2] it was 0%; in assay [3], 19%; in assay [4], 0%; in assay [5], 20%; in assay [6], 0%. Also, the “%Inh” value turned out to be 0% in assay [7]; 9% in assay [8]; 0% in assay [9]; 0% in assay [10]; 0% in assay [11]; 0% in [12] (setting [21]). Further, the “%Inh” value in assay [13] was 0%; in assay [14] it was 18%; in assay [15], 0%; in [16] it was 0%; in assay [17] it was 0%; in assay [18], 0%. The “%Inh” value in assay [19] and in assay [20] was 0% in each case.

Consider `CS(=O)(=O)Cc1ccc(Nc2nccc(-c3c(-c4cccc(NC(=O)C5CCCCC5)c4)nn4ncccc34)n2)cc1` [GSK350559], for which the “%Inh” value came out at 36% in assay [1]; 14% in [2]; 88% in [3]; 0% in assay [4]; 48% in [5]; 23% in [6]. For the same compound, the “%Inh” value was found to be 22% in [7]; 14% in assay [8]; 0% in [9]; 81% in assay [10]; 20% in [11]; 0% in [12] (1 µM). For the same compound, the “%Inh” value worked out at 16% in assay [13]; 0% in assay [14]; 0% in [15]; 38% in [16]; 30% in [17]; 15% in [18]. Moreover, the “%Inh” value in [19] stood at 19%; in [20], 11%.

Regarding `Cc1ccccc1-c1cc(-c2c[nH]nc2-c2ccccn2)ccn1` [GW680061], the “%Inh” value in assay [1] worked out at 32%; in [2] it was 0%; in assay [3] it was 39%; in [4], 0%; in assay [5] it was 0%; in assay [6], 5%. The “%Inh” value came to 0% in assay [7]; 0% in assay [8]; 0% in [9]; 0% in [10]; 23% in [11]; 0% in [12] (setting [21]). The “%Inh” value in assay [13] is 0%; in [14] it was 4%; in [15], 34%; in assay [16], 0%; in [17], 10%; in [18] it was 1%. The “%Inh” value is listed as 0% in assay [19] and 14% in assay [20].

For the compound `O=C(Nc1n[nH]c2nc(-c3cccs3)c(Br)cc12)C1CCCC1` [SB-743341], the “%Inh” value in assay [1] was 46%; in assay [2], 13%; in assay [3] it was 36%; in [4] it was 20%; in assay [5] it was 0%; in assay [6] it was 38%. Moreover, the “%Inh” value in assay [7] is 2%; in [8] it was 15%; in assay [9], 0%; in assay [10], 26%; in [11] it was 28%; in assay [12] (setting [21]), 17%. In addition, the “%Inh” value in assay [13] was 0%; in assay [14], 36%; in assay [15] it was 77%; in [16] it was 32%; in [17], 49%; in assay [18], 5%. For the same compound, the figures for the “%Inh” value in [19] and in assay [20] were 28% and 0%, respectively.
